# Reference: the supplement of paper PMC11732987, “Enantioselective OTUD7B fragment discovery through chemoproteomics screening and high-throughput optimisation” (Communications Chemistry, 2025)
# A number with no mark means an inactive call.
# Key:
# Test in all cases: log2 ratio of Biotin-Ahx-Ub-VS probe labelling (fragment/DMSO); higher = less target engagement (more negative = stronger competition), active = hit call of the paper (q ≤ 0.05, log2 ratio ≤ -1)
# Conditions in all cases: compound concentration: 200 uM; treatment time: 3 h
# [1] = biological target: T1, USP19 (UniProt O94966)
# T1 sequence (whole entry): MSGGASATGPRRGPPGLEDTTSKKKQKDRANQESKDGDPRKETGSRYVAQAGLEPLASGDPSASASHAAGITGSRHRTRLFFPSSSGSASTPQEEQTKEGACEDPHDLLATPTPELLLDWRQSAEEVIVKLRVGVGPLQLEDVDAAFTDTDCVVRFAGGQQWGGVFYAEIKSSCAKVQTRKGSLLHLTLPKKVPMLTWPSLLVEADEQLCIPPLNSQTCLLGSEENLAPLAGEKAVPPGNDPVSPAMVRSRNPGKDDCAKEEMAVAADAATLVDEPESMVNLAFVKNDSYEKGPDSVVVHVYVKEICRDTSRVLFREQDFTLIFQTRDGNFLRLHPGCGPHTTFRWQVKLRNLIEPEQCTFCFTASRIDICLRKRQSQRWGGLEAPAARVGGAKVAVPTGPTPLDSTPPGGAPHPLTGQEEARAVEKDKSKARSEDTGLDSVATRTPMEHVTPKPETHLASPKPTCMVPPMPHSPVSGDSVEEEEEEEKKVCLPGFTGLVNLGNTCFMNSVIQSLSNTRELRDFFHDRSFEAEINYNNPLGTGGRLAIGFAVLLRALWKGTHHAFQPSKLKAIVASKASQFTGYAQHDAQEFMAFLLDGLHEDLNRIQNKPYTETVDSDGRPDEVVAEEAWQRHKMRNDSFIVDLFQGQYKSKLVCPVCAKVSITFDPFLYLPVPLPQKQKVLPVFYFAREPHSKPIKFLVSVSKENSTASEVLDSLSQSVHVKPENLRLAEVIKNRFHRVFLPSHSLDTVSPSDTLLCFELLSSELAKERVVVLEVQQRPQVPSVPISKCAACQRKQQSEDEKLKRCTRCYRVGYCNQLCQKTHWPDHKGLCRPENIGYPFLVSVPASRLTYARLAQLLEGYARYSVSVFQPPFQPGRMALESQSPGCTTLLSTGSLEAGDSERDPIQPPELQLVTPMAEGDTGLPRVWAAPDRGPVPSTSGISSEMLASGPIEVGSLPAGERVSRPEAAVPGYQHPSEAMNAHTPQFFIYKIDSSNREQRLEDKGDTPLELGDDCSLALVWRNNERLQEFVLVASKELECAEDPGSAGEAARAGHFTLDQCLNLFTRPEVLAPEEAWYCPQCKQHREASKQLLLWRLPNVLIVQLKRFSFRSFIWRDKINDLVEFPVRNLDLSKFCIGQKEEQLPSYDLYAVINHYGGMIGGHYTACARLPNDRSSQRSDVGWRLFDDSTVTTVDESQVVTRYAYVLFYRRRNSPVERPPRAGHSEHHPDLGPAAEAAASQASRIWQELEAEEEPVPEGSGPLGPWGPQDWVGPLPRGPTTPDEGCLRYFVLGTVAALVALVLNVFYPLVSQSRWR
# In short: (§1)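 Average log2 ratios of fragment over vehicle were obtained by unpaired t-test from global-median-normalised Spectronaut label-free quantities. Proteins with ≥2 unique peptides were included. HEK293T lysate (495 µg per sample) was treated in triplicate with fragment at 200 µM or vehicle for 3 h, then with Biotin-Ahx-Ub-VS at 0.5 µM final for 1 h, and labelled DUBs were NeutrAvidin-enriched and run by diaPASEF LC-MS/MS.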
# [2] = biological target: USP24 (UniProt Q9UPU5)
# Sequence of USP24 (Q9UPU5 whole entry): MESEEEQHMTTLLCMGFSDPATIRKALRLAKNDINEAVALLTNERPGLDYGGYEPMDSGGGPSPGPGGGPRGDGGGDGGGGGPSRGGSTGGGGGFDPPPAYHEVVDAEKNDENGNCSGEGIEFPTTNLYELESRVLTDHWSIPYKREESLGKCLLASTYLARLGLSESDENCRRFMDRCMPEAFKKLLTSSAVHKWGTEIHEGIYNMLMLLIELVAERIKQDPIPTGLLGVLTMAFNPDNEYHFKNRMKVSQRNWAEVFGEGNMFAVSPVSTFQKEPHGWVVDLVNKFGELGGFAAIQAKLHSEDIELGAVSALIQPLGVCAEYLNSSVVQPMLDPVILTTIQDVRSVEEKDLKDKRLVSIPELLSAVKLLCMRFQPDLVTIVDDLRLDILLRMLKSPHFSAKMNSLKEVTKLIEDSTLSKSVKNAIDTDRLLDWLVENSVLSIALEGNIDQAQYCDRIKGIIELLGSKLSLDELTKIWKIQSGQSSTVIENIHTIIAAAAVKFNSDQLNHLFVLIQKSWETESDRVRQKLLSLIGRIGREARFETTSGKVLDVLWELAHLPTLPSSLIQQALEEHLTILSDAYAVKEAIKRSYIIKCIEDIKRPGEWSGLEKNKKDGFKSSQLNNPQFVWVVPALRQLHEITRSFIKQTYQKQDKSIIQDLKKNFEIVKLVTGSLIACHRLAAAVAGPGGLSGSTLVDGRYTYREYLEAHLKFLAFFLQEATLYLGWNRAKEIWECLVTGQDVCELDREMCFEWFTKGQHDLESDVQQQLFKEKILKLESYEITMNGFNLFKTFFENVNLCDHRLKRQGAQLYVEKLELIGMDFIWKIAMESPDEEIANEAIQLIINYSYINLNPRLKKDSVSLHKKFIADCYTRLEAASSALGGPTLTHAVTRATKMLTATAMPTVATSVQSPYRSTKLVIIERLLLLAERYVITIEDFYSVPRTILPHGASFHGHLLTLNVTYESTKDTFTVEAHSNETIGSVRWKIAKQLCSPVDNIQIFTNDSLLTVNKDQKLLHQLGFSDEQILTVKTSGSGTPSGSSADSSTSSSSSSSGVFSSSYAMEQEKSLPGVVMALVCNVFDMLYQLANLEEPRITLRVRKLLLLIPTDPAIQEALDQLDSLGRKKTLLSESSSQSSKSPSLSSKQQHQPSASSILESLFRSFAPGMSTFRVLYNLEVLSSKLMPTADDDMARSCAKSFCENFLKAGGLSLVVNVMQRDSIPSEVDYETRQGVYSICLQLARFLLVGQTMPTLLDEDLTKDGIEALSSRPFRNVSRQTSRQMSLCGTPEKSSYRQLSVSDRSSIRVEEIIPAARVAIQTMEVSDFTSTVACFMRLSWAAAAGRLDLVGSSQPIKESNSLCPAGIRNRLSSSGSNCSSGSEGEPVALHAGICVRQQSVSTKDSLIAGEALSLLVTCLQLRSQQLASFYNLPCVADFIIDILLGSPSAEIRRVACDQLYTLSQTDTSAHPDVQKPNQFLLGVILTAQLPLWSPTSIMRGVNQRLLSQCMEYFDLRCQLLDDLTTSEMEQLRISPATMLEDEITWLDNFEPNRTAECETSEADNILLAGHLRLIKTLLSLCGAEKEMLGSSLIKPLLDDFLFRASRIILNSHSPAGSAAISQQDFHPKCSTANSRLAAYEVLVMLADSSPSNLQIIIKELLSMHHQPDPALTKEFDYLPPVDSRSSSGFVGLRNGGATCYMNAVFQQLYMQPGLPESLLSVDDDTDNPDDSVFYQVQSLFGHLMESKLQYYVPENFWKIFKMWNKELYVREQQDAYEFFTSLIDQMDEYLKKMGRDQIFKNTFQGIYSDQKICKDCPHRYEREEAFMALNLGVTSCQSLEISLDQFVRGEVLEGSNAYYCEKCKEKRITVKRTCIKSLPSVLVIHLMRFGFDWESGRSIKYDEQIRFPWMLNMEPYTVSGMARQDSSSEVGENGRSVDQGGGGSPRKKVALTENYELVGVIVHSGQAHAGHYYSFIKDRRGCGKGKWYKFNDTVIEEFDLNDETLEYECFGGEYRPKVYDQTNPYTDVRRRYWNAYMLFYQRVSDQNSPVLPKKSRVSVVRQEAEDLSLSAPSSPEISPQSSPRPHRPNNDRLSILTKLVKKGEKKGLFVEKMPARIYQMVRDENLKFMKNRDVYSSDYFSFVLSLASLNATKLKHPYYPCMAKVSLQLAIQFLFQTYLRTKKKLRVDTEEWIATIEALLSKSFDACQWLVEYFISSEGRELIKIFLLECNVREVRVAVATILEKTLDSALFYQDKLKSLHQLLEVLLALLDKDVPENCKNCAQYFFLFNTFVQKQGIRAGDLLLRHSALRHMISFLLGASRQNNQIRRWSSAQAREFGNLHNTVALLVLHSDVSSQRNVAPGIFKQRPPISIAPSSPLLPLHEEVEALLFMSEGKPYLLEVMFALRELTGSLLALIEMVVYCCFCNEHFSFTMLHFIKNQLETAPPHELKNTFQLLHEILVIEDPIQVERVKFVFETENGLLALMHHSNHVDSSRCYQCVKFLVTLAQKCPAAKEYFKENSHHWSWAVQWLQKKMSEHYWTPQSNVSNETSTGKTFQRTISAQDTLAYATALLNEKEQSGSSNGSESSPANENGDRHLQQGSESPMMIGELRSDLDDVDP
# In short: as §1
# [3] = biological target: T2, USP25 (UniProt Q9UHP3)
# T2 sequence (whole entry): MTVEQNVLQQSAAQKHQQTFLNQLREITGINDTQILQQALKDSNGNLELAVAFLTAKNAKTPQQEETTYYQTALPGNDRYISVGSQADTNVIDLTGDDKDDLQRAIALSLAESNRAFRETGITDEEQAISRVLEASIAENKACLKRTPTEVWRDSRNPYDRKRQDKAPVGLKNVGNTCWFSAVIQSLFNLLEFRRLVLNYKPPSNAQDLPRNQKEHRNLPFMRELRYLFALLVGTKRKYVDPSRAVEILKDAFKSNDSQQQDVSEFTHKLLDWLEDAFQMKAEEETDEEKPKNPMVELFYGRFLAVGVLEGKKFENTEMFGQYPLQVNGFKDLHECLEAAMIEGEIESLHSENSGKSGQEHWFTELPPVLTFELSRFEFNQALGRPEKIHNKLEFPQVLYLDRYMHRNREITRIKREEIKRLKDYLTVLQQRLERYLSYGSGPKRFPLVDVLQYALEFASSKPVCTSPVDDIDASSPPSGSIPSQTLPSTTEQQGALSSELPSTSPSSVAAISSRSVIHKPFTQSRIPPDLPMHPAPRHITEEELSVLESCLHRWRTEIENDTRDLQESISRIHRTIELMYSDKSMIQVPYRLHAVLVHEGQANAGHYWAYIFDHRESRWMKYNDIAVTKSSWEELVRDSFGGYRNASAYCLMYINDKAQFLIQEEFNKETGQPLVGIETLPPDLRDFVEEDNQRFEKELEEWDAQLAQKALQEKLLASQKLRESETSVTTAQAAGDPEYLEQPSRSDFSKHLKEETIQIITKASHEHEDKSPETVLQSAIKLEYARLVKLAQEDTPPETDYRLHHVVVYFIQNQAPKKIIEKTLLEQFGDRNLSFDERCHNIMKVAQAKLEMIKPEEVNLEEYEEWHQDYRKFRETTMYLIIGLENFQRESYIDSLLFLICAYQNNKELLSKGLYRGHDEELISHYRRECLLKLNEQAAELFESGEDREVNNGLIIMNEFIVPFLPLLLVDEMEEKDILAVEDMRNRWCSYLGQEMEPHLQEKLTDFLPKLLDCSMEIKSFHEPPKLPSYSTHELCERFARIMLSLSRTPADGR
# In short: as §1
# [4] = biological target: T3, USP28 (UniProt Q96RU2)
# T3 sequence (whole entry): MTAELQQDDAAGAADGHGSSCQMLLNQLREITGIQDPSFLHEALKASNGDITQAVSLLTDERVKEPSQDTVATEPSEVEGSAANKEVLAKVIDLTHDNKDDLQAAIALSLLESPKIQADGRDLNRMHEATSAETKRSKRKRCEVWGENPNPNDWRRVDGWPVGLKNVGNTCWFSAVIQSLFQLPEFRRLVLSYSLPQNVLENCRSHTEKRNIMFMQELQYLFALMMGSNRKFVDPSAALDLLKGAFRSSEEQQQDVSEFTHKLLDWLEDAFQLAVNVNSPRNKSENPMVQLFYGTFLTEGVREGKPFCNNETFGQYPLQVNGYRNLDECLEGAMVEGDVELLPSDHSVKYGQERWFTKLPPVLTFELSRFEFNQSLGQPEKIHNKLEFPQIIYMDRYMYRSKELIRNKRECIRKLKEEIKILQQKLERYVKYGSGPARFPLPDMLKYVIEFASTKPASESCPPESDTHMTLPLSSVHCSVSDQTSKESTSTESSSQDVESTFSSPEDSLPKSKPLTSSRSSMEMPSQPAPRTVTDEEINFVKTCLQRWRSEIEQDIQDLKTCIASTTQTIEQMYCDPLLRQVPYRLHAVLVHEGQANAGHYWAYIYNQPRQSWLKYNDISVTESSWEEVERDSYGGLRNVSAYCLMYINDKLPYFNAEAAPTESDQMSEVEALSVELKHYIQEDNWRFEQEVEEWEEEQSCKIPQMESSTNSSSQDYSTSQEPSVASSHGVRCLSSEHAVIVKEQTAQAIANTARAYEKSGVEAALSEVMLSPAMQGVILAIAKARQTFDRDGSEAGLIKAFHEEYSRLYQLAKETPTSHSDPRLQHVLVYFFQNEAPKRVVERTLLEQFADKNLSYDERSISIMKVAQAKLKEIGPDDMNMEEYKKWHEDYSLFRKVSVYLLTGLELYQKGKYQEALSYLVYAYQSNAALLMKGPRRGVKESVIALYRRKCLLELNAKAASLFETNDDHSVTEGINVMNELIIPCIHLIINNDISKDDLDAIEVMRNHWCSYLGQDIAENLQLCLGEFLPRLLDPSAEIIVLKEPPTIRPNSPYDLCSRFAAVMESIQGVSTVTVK
# In short: as §1
compound,measurement,setting,value
CC1CN(c2ccc(NC(=O)CCl)cc2)CC(C)O1 (centres undefined),log2 ratio of Biotin-Ahx-Ub-VS probe labelling,[1],-0.126
same,log2 ratio of Biotin-Ahx-Ub-VS probe labelling,[2],-0.205
same,log2 ratio of Biotin-Ahx-Ub-VS probe labelling,[3],-1.58 (active)
same,log2 ratio of Biotin-Ahx-Ub-VS probe labelling,[4],-1.57 (active)
